Measured values: PubChem BioAssay AID1159580 (chemical genetic matrix, 2015)
The campaign covered roughly 5,500 compounds. About 2,000 (36%) were called active. Another 18% or so got no clear call; they are omitted. Cut-off read from the data, not from the text of the source: active = normalized growth mostly below about 0.91 (no sharp cut-off); inconclusive = no clear call, values can overlap the other calls; inactive = mostly above about 0.92. The list shows a part of the results.

Assay: chemical genetic growth profiling, strain panel (AID 1159580);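 note: tested at 20 µM; growth read once vehicle control cultures reached saturation at 30 °C; 1 = growth at the plate median or of vehicle wells; lower values mean less growth of the strain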
Conditions: growth OD

Measured: normalized growth

COc1ccc(CC2c3cc(OC)c(OC)cc3CCN2C)cc1OC (stereo unspecified)
inactive: S. cerevisiae deletion strains, locus YAL013W, strain DEP1, stronger effect = lower value 0.984 | S. cerevisiae deletion strains, locus YBR021W, strain FUR4, stronger effect = lower value 1.05 | S. cerevisiae deletion strains, locus YBR229C, strain ROT2, stronger effect = lower value 0.969 | S. cerevisiae deletion strains, locus YCL029C, strain bik1, stronger effect = lower value 0.988 | S. cerevisiae deletion strains, locus YDL035C, strain GPR1, stronger effect = lower value 0.997 | S. cerevisiae deletion strains, locus YDL074C, strain BRE1, stronger effect = lower value 0.964 | S. cerevisiae deletion strains, locus YDL101C, strain DUN1, stronger effect = lower value 0.961 | S. cerevisiae deletion strains, locus YDL134C, strain PPH21, stronger effect = lower value 0.981 | S. cerevisiae deletion strains, locus YDL185W, strain tfp1, stronger effect = lower value 0.951 | S. cerevisiae deletion strains, locus YDL192W, strain arf1, stronger effect = lower value 0.994 | S. cerevisiae deletion strains, locus YDR101C, strain arx1, stronger effect = lower value 1.01 | S. cerevisiae deletion strains, locus YDR150W, strain NUM1, stronger effect = lower value 0.974 | S. cerevisiae deletion strains, locus YDR162C, strain NBP2, stronger effect = lower value 0.941 | S. cerevisiae deletion strains, locus YDR318W, strain mcm21, stronger effect = lower value 1.02 | S. cerevisiae deletion strains, locus YDR388W, stronger effect = lower value 0.992 | S. cerevisiae deletion strains, locus YDR502C, strain sam2, stronger effect = lower value 0.974 | S. cerevisiae deletion strains, locus YEL061C, strain CIN8, stronger effect = lower value 0.988 | S. cerevisiae deletion strains, locus YER110C, stronger effect = lower value 0.987 | S. cerevisiae deletion strains, locus YER155C, strain BEM2, stronger effect = lower value 1 | S. cerevisiae deletion strains, locus YER167W, strain BCK2, stronger effect = lower value 0.997 | S. cerevisiae deletion strains, locus YGL078C, strain dbp3, stronger effect = lower value 0.976 | S. cerevisiae deletion strains, locus YGL086W, strain mad1, stronger effect = lower value 1.01 | S. cerevisiae deletion strains, locus YGL248W, strain PDE1, stronger effect = lower value 0.978 | S. cerevisiae deletion strains, locus YGR078C, strain PAC10, stronger effect = lower value 0.967 | S. cerevisiae deletion strains, locus YGR135W, strain pre9, stronger effect = lower value 0.957 | S. cerevisiae deletion strains, locus YGR229C, strain SMI1, stronger effect = lower value 0.997 | S. cerevisiae deletion strains, locus YGR252W, strain gcn5, stronger effect = lower value 1.08 | S. cerevisiae deletion strains, locus YHR030C, strain SLT2, stronger effect = lower value 1 | S. cerevisiae deletion strains, locus YHR079C, strain IRE1 (second series), stronger effect = lower value 0.99 | S. cerevisiae deletion strains, locus YHR094C, strain hxt1, stronger effect = lower value 0.988 | S. cerevisiae deletion strains, locus YHR129C, strain ARP1, stronger effect = lower value 0.987 | S. cerevisiae deletion strains, locus YHR200W, strain rpn10, stronger effect = lower value 0.982 | S. cerevisiae deletion strains, locus YIL066C, strain RNR3, stronger effect = lower value 0.971 | S. cerevisiae deletion strains, locus YIL073C, strain SPO22, stronger effect = lower value 1.02 | S. cerevisiae deletion strains, locus YIL125W, strain kgd1, stronger effect = lower value 0.983 | S. cerevisiae deletion strains, locus YIR030C, strain dcg1, stronger effect = lower value 0.979 | S. cerevisiae deletion strains, locus YJL095W, strain BCK1, stronger effect = lower value 0.985 | S. cerevisiae deletion strains, locus YJL134W, strain LCB3, stronger effect = lower value 0.993 | S. cerevisiae deletion strains, locus YJL168C, strain set2, stronger effect = lower value 0.98 | S. cerevisiae deletion strains, locus YJL187C, strain SWE1 (second series), stronger effect = lower value 0.959 | S. cerevisiae deletion strains, locus YJR043C, strain POL32, stronger effect = lower value 1.03 | S. cerevisiae deletion strains, locus YJR075W, strain HOC1, stronger effect = lower value 0.926 | S. cerevisiae deletion strains, locus YKL009W, strain mrt4, stronger effect = lower value 0.995 | S. cerevisiae deletion strains, locus YKL068W, stronger effect = lower value 0.99 | S. cerevisiae deletion strains, locus YKL085W, strain MDH1 (second series), stronger effect = lower value 0.97 | S. cerevisiae deletion strains, locus YKL085W, strain MDH1, stronger effect = lower value 0.97 | S. cerevisiae deletion strains, locus YKL190W, strain CNB1, stronger effect = lower value 0.978 | S. cerevisiae deletion strains, locus YKR001C, strain vps1, stronger effect = lower value 1 | S. cerevisiae deletion strains, locus YLR039C, strain RIC1, stronger effect = lower value 0.959 | S. cerevisiae deletion strains, locus YLR058C, strain SHM2, stronger effect = lower value 0.973 | S. cerevisiae deletion strains, locus YLR102C, strain apc9, stronger effect = lower value 0.978 | S. cerevisiae deletion strains, locus YLR262C, strain YPT6, stronger effect = lower value 0.951 | S. cerevisiae deletion strains, locus YLR268W, strain sec22, stronger effect = lower value 0.953 | S. cerevisiae deletion strains, locus YLR330W, strain CHS5, stronger effect = lower value 0.998 | S. cerevisiae deletion strains, locus YLR342W, strain FKS1 (second series), stronger effect = lower value 1.05 | S. cerevisiae deletion strains, locus YLR371W, strain rom2, stronger effect = lower value 0.993 | S. cerevisiae deletion strains, locus YLR418C, strain cdc73, stronger effect = lower value 0.955 | S. cerevisiae deletion strains, locus YML016C, strain PPZ1, stronger effect = lower value 0.988 | S. cerevisiae deletion strains, locus YML032C, strain rad52, stronger effect = lower value 1 | S. cerevisiae deletion strains, locus YML124C, strain tub3, stronger effect = lower value 0.993 | S. cerevisiae deletion strains, locus YMR078C, strain ctf18, stronger effect = lower value 0.989 | S. cerevisiae deletion strains, locus YMR223W, strain ubp8, stronger effect = lower value 0.948 | S. cerevisiae deletion strains, locus YMR263W, strain SAP30, stronger effect = lower value 0.96 | S. cerevisiae deletion strains, locus YMR307W, strain GAS1, stronger effect = lower value 1.1 | S. cerevisiae deletion strains, locus YNL067W, strain RPL9B, stronger effect = lower value 0.959 | S. cerevisiae deletion strains, locus YNL128W, strain TEP1, stronger effect = lower value 0.945 | S. cerevisiae deletion strains, locus YNL153C, strain GIM3, stronger effect = lower value 0.947 | S. cerevisiae deletion strains, locus YNL233W, strain BNI4, stronger effect = lower value 0.979 | S. cerevisiae deletion strains, locus YNL250W, strain rad50, stronger effect = lower value 0.97 | S. cerevisiae deletion strains, locus YNL271C, strain bni1, stronger effect = lower value 0.987 | S. cerevisiae deletion strains, locus YNL298W, strain CLA4, stronger effect = lower value 0.978 | S. cerevisiae deletion strains, locus YNL307C, strain MCK1, stronger effect = lower value 0.998 | S. cerevisiae deletion strains, locus YNL322C, strain KRE1, stronger effect = lower value 0.982 | S. cerevisiae deletion strains, locus YNR052C, strain pop2, stronger effect = lower value 0.991 | S. cerevisiae deletion strains, locus YOL006C, strain TOP1, stronger effect = lower value 0.936 | S. cerevisiae deletion strains, locus YOL012C, strain htz1 0.876 | S. cerevisiae deletion strains, locus YOL147C, strain pex11, stronger effect = lower value 0.991 | S. cerevisiae deletion strains, locus YOR061W, strain CKA2, stronger effect = lower value 0.964 | S. cerevisiae deletion strains, locus YOR069W, strain VPS5, stronger effect = lower value 0.994 | S. cerevisiae deletion strains, locus YOR136W, strain idh2, stronger effect = lower value 0.994 | S. cerevisiae deletion strains, locus YOR144C, strain elg1, stronger effect = lower value 0.993 | S. cerevisiae deletion strains, locus YOR184W, strain ser1, stronger effect = lower value 1.03 | S. cerevisiae deletion strains, locus YOR316C, strain cot1, stronger effect = lower value 0.975 | S. cerevisiae deletion strains, locus YPL055C, strain LGE1, stronger effect = lower value 0.935 | S. cerevisiae deletion strains, locus YPL241C, strain CIN2, stronger effect = lower value 0.99 | S. cerevisiae deletion strains, locus YPR119W, strain clb2, stronger effect = lower value 0.995 | S. cerevisiae deletion strains, locus YPR141C, strain kar3, stronger effect = lower value 0.968 | S. cerevisiae deletion strains, locus YPR163C, strain tif3, stronger effect = lower value 0.984 | S. cerevisiae deletion strains, locus YPR167C, strain met16, stronger effect = lower value 0.979 | S. cerevisiae deletion strains, strain wtn01, stronger effect = lower value 0.934 | S. cerevisiae strains, strain wild type, stronger effect = lower value 0.987
